High-throughput results deposited in PubChem by National Center for Advancing Translational Sciences (NCATS).
Shiga inhibitor: A qHTS for Small Molecule Inhibitors of Shiga Toxin. Vero cells, Shiga toxin protein synthesis inhibition reporter. inhibition, % at 38.7 µM. 290,000 tested, 9.2% active. AID 2315, 2010; in the data active means inhibition mostly above about 28%, no sharp cut-off; inactive means mostly below about 43%
NS1 function inh: qHTS Assay for Inhibitors of Influenza NS1 Protein Function. Potency, µM (doses to about 46.1 µM). 270,000 tested, 0.4% active; calls by dose curve; further: actives are rising curves; nearly all actives have a fitted effect of over 50% in size
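OD600 was taken as the measure of yeast growth restored by compound in an NS1-expressing S. cerevisiae strain. Cells had been washed out of glucose medium and diluted 1:100 into galactose -URA medium, pH 6.0.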
Pf growth 96h: Primary qHTS for delayed death inhibitors of the malarial parasite plastid, 96 hour incubation; 320,000 tested, 6.9% active; AID 504834, 2011; P. falciparum luciferase reporter growth, 96 h; Potency, µM (highest dose often 28.7 µM), usual class: inhibitors
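Two-generation exposure (96 h) targets delayed-death phenotype. Reporter parasites carrying integrated firefly luciferase, in red cells at 2% hematocrit and 0.05% parasitemia final, kept at 37 C, 5% CO2; luminescence loss indicates inhibition.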
CHX counter: Cycloheximide Counterscreen for Small Molecule Inhibitors of Shiga Toxin | AID 2314, 2010 | max response, % | cell reporter, cycloheximide protein synthesis inhibition counterscreen | 300,000 tested, 12% active; in the data active means max response mostly above about 13%, no sharp cut-off; inactive means mostly below about 14%; further: read at 38.3 µM for the half of the compounds with a filed dose
Pf growth 48h: Primary qHTS for delayed death inhibitors of the malarial parasite plastid, 48 hour incubation. AID 504832, 2011. Potency, µM (titrated, usually from 28.7 µM), usual class: inhibitors. P. falciparum luciferase growth in erythrocytes, 48 h. 310,000 tested, 5.9% active
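Here the parasites carry a stable luciferase gene and grow inside erythrocytes in Albumax-based RPMI medium with compound for one erythrocytic cycle. Activity is scored as loss of luminescent signal.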
Each line names hits and unclear results; the compound was inactive in the other large screens. In the library only some 21% were active in any assay of this set; here they are far more common. Unless noted, the call rests on the fitted dose curve; in most records, active means well fitted inhibition curve with a large enough effect; inconclusive means small, poorly fitted or top-dose-only effect, or another doubt; inactive means no such curve, though single readings can be large or run the other way.

c1ccc2c(CN3CCN(C4CCCCC4)CC3)c[nH]c2c1	Pf growth 96h 12µM, Pf growth 48h 6.6µM
Cc1cccc(N=N/C(=C\O)C(=O)c2cccs2)c1	Shiga inhibitor 93.1, Pf growth 96h 11.7µM, CHX counter 34.9, Pf growth 48h inconclusive (no result: NS1 function inh)
Cc1ccccc1-c1nc(-c2ccc(Br)o2)no1	Shiga inhibitor 97, CHX counter 44
Cc1c(Cl)c(C(=O)NNC(=S)NCc2ccco2)nn1C	none
CCC(C(=O)NCCc1c[nH]c2ccc(C)cc12)c1ccccc1 (stereo not given)	Pf growth 96h 15µM, Pf growth 48h inconclusive
COc1ccc(OCCOC(=O)Nc2ccccc2)cc1	none
C/C(=N\Nc1nc(N)cc(Cl)n1)c1cccc([N+](=O)[O-])c1	Shiga inhibitor 75, Pf growth 96h inconclusive, CHX counter 37
O=C1CC(c2ccccc2)CC2=C1C(c1ccccn1)Nc1ccccc1N2 (stereo not given)	none (no result: Pf growth 96h)
FC(F)(F)c1ccc2c(c1)nnn2C1CCN(Cc2nnnn2Cc2ccccc2)CC1	Pf growth 96h 10µM, Pf growth 48h 7.4µM
Cn1c(SCC(=O)c2ccc3c(c2)OCO3)nnc1C1COc2ccccc2O1 (stereo not given)	NS1 function inh inconclusive, Pf growth 96h 12µM, Pf growth 48h inconclusive
N#Cc1c(N)nc2c(c1-c1cccs1)CCCC2	none
CC(NC(=O)CSc1ncccc1C(=O)O)C1CC2CCC1C2 (stereo not given)	none
CC1(C)C([N+](=O)[O-])C(c2ccc(Cl)cc2)NC(c2ccc(Cl)cc2)C1[N+](=O)[O-] (stereo not given)	Pf growth 96h inconclusive, Pf growth 48h inconclusive
O=C(NCCCN1CCOCC1)c1ccccc1N1C(=O)[C@@H]2Cc3c([nH]c4ccccc34)C(c3cccc(Cl)c3)N2C1=O (stereo not given in full)	Pf growth 96h 9.3µM, Pf growth 48h inconclusive
CON(C)S(=O)(=O)c1ccc2c(c1)N(Cc1ccc(C)cc1)C(=O)C1CCCN21 (stereo not given)	Pf growth 96h 0.828µM, Pf growth 48h inconclusive
CN(CC(=O)Nc1c(Cl)cccc1Cl)C(=O)c1cccc(-n2cccc2)c1	Pf growth 96h inconclusive (no result: Shiga inhibitor, NS1 function inh, CHX counter)
C=CCn1c(SCC(=O)Nc2ccc(N3CCOCC3)cc2)nnc1-c1ccco1	none
COc1ccc(OC)c(S(=O)(=O)N2CCCCCC2)c1	none
O=C(Nc1ccccc1)OCCOc1cccc(Br)c1	Pf growth 96h inconclusive
CC(C)c1ccc2c(c1)CCC1C(C)(CN)CCCC21C (stereo not given)	Pf growth 96h 10µM, Pf growth 48h inconclusive
CCC(=O)Nc1ccc(C(=O)Nc2cccnc2)cc1	Shiga inhibitor 37.4, CHX counter 15.4 (no result: Pf growth 96h)
N#Cc1c2c(c(N3CCN(c4ccccn4)CC3)n3c1nc1ccccc13)CCC2	Pf growth 96h 0.13µM (no result: Pf growth 48h)
CC1(C(=O)N2CCN(Cc3ccccc3Cl)CC2)CC1(Cl)Cl (stereo not given)	Shiga inhibitor 120, Pf growth 96h inconclusive, CHX counter 20
COc1ccccc1C(=O)COC(=O)COc1cccc2c1OC(C)(C)C2	Shiga inhibitor 85, Pf growth 96h inconclusive, CHX counter 52
Nc1cc(-c2cccc(Br)c2)nn1Cc1ccccc1	NS1 function inh inconclusive
Cn1cnc2cc(NCc3ccccc3Cl)ccc21	Shiga inhibitor 105, CHX counter 39
Cc1cc(C)nc(NS(=O)(=O)c2ccc(NC(=S)NC(=O)CC(C)C)cc2)n1	none
CCCCCn1c(=NC(=O)c2ccco2)c(C(=O)OCC)cc2c(=O)n3ccccc3nc21	Pf growth 96h 14.7µM
Cc1ccc(Cn2nnnc2CN2CCC(O)(c3ccccc3F)CC2)cc1	Pf growth 48h 15µM
CCC(C)(C)NC(=O)/C=C/c1cccs1	CHX counter 11.0
COc1ccc(NC(=O)COC(=O)c2ccc(S(=O)(=O)N3CCCCCC3)cc2)c(OC)c1	none (no result: Shiga inhibitor, NS1 function inh, CHX counter)
CC(=O)NC(NC(=S)Nc1ccccc1Br)C(Cl)(Cl)Cl (stereo not given)	none (no result: NS1 function inh)
CC12CCC(c3c(C(=O)O)nn(-c4ccccc4)c31)C2(C)C (stereo not given)	none
COC(=O)CNC(=O)Cc1c(F)cccc1Cl	Pf growth 96h inconclusive
O=C1CCCN1CCC1CCCCN1Cc1nc(-c2cnccn2)no1 (stereo not given)	none
COc1cc2c(cc1OC)-c1cc(Nc3ccc(N(C)C)cc3)nc(=O)n1CC2	Pf growth 96h inconclusive, Pf growth 48h inconclusive
Cc1cc(Nc2ccccc2)n(CCOC(=O)COc2ccccc2)n1	none (no result: Pf growth 48h)
Cc1cc2nn(-c3cccc4ccccc34)nc2cc1N	Shiga inhibitor 44, CHX counter 22, Pf growth 48h inconclusive (no result: Pf growth 96h)
CN1CCN(C(=O)CCc2nnc3ccc(N4CCC5(CC4)OCCO5)nn23)CC1	none
COc1ccc(CC(=O)N(Cc2ccccc2)c2ccccc2)cc1S(=O)(=O)N1CCOCC1	Pf growth 96h inconclusive, Pf growth 48h inconclusive
CCC1(COC(=O)Nc2cccc(Cl)c2)COC1	CHX counter 22
CCOc1ccccc1NC(=S)NC(=O)C1CCCCC1	Pf growth 96h inconclusive, Pf growth 48h inconclusive
COc1ccc(CCNC(=O)Cn2nnc(-c3ccc(OC)c(OC)c3)n2)cc1OC	none
NC1=NC[C@@H](Cc2ccc(O)cc2)N1CCc1cc(C(F)(F)F)cc(C(F)(F)F)c1	Pf growth 96h 3.3µM, Pf growth 48h 5.9µM
CC(C)C(=O)Nc1nnc(S(=O)(=O)N(C)c2ccc(Cl)cc2)s1	Pf growth 96h 2.9µM
CC(=O)Nc1ccc(NC(=O)C(=O)c2cn(CC(=O)N3CCCC3)c3ccccc23)cc1	none
CCOC(=O)c1c(C)[nH]c(C2=NNC(=Nc3ccccc3OC)SC2)c1C	Shiga inhibitor 42, NS1 function inh inconclusive, Pf growth 96h inconclusive, CHX counter 49, Pf growth 48h inconclusive
COc1ccc(C2c3c(ncn(CCCO)c3=N)Oc3ccc4ccccc4c32)cc1OC (stereo not given)	Pf growth 96h 1.65µM, Pf growth 48h 13.1µM
O=C(Nc1ccc(Cc2ccncc2)cc1)C1CCC(N2C(=O)C3C4C=CC(C4)C3C2=O)CC1 (stereo not given)	Pf growth 96h 12µM (no result: Pf growth 48h)
COc1ccc(C)cc1S(=O)(=O)N1CC(C)OC(C)C1 (stereo not given)	Pf growth 96h 12µM, CHX counter 38
CC(C)C(=O)Nc1nnc(SCC(=O)NCc2cccs2)s1	Pf growth 96h inconclusive
Cc1ccc2nc(-c3ccc(NC(=O)CNC4CC4)cc3)sc2c1	Shiga inhibitor 95, CHX counter 42
CN(C)c1oc(-c2ccccc2Cl)nc1S(=O)(=O)c1ccccc1	Pf growth 96h 6.57µM (no result: Pf growth 48h)
O=C(O)c1cccc(-c2nnn(Cc3ccccc3)n2)c1	Shiga inhibitor 63.2, CHX counter 69.6
CCOc1cc(Br)ccc1S(=O)(=O)N1CC(C)OC(C)C1 (stereo not given)	Pf growth 48h inconclusive (no result: Pf growth 96h)
Cc1c(C(=O)C(=O)NCCc2ccc(S(N)(=O)=O)cc2)c2ccccc2n1C	none
O=C(NNS(=O)(=O)c1ccccc1)C1CCCCC1	none
COc1ccc(CCNC(=O)CN(CCc2ccccc2)S(C)(=O)=O)cc1OC	none (no result: NS1 function inh)
COc1ccc2c(c1)CC/C(=C\c1ccc(OC)c(Cn3cccn3)c1)C2=O	none (no result: Pf growth 96h, Pf growth 48h)
